# Experimental data from PubChem BioAssay.
# Calls of active or inactive are those of the source. Cut-off read from the data, not from the text of the source, unless noted: active = inhibition above about 80%; inactive = the rest.
# Legend:
# [1] = LFS_MB_P medulloblastoma growth inhibition, cell-based, chromothripsis tumors, cisplatin or BGB combos (AID 1671449); details: LFS_MB_P medulloblastoma cells;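 note: cells exposed for 96 hours; 0% = vehicle DMSO and 100% = killing by high DMSO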
# [2] = HDN33 neuroblastoma growth inhibition, cell-based, chromothripsis tumors, cisplatin or BGB combos (AID 1671450); details: HDN33 neuroblastoma cells, stronger effect = higher value;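 note: cells exposed to compound for four days; 0% = vehicle DMSO and 100% = cell killing by high DMSO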
# [3] = ICB984 medulloblastoma cell growth inhibition, synergistic combos for chromothripsis tumors, cisplatin or BGB combos (AID 1671451; call rule not given here;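 note: cells exposed for 96 hours before readout; 0% = vehicle DMSO and 100% = killing by high DMSO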); details: ICB984 medulloblastoma cells, drug combinations, stronger effect = higher value
# [4] = LFS_MB_1R medulloblastoma cell growth inhibition, synergistic combos for chromothripsis tumors, cisplatin or BGB combos (AID 1671452); details: LFS_MB_1R medulloblastoma cells, stronger effect = higher value;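 note: cells exposed for 96 hours before readout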
# [5] = HTB85 osteosarcoma cell growth inhibition, synergistic combos for chromothripsis tumors, BGB or cisplatin IC20 combos (AID 1671453); details: HTB85 osteosarcoma cells, drug combinations, stronger effect = higher value;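 note: cells exposed for 96 hours before readout; 0% = vehicle DMSO and 100% = high DMSO killing control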
# [6] = CRL2098 osteosarcoma cell growth inhibition, synergistic combos for chromothripsis tumors, BGB or cisplatin IC20 combos (AID 1671454); details: CRL2098 osteosarcoma cells, drug combinations, stronger effect = higher value;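 note: cells exposed for 96 h before readout; 0% = vehicle DMSO and 100% = killing by high DMSO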
# [7] = HD-MB03 medulloblastoma cell growth inhibition, synergistic combos for chromothripsis tumors, BGB or cisplatin IC20 combos (AID 1671455; in the data active = inhibition above about 83%;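 note: 0% = vehicle DMSO and 100% = high DMSO as cytotoxic control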); details: HD-MB03 medulloblastoma cells, stronger effect = higher value
# [8] = UWB1.289 ovarian carcinoma cell growth inhibition, synergistic combos for chromothripsis tumors, BGB or cisplatin combos (AID 1671456); details: UWB1.289 ovarian carcinoma cells, stronger effect = higher value;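 note: cells exposed to compound for four days; 0% = vehicle DMSO and 100% = killing by high DMSO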
# [9] = LFS_MB_2R medulloblastoma cell growth inhibition, synergistic combos for chromothripsis tumors, cisplatin combos (AID 1671457); details: LFS_MB_2R medulloblastoma cells, stronger effect = higher value;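 note: cells exposed to compound for four days before readout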
# [10] = MDA-MB-436 breast carcinoma cell growth inhibition, synergistic combos for chromothripsis tumors, BGB or cisplatin combos (AID 1671458; call rule not given here;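 note: cells exposed for 96 hours; 0% = vehicle DMSO and 100% = killing by high DMSO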); details: MDA-MB-436 breast carcinoma growth inhibition, drug combinations, stronger effect = higher value
# [11] = UWB1.289_BRCA1 ovarian cancer growth, cell-based, BGB or cisplatin combinations (AID 1671459); details: UWB1.289 BRCA1 ovarian carcinoma, drug combinations, stronger effect = higher value
# [12] = human astrocyte viability loss, single and combined drugs, cytotoxicity control for chromothriptic childhood tumor combination screen, cell-based, BGB or cisplatin IC20 combos (AID 1671460); details: Human astrocytes, drug combinations, stronger effect = higher value;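 note: cells exposed to compounds for 96 hours before viability readout; 0% = vehicle and 100% = killing control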
# [13] = growth inhibition of BT084 medulloblastoma cells, cell-based, ICGC_MB145, cisplatin and BGB IC40 combos (AID 1671461); details: drug combinations, stronger effect = higher value;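 note: cells exposed to drugs for 96 hours; 0% = vehicle DMSO and 100% = high DMSO full killing control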
# [14] = growth inhibition of RCMB18 medulloblastoma cells, cell-based, cisplatin and BGB IC40 combos (AID 1671462); details: stronger effect = higher value;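 note: cells exposed to compound for four days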
# [15] = growth inhibition of CRL1545 osteosarcoma cells, cell-based, cisplatin and BGB IC20 combos (AID 1671464); details: stronger effect = higher value;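 note: cells exposed to compound for 96 hours before readout; 0% = vehicle DMSO and 100% = high DMSO killing control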
# [16] = viability rescue of complex I mutant cybrids, primary screen, cell-based, galactose medium, ATP luminescence (AID 1645843;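 active = z-score of at least 1.8 in each of two replicates, scored against plate mean and spread of sample wells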;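 note: positive z means more ATP and so rescue of galactose-driven cybrid death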); details: complex I mutant cybrid cells, 72 h, stronger effect = higher value
# [17] = at 0.5 µM, stronger effect = higher value
# [18] = measured here: combination with BGB IC20, at 0.005 µM
# [19] = measured here: combination with BGB IC40, at 0.005 µM
# [20] = measured here: combination with BGB IC40, at 0.05 µM
# [21] = measured here: combination with cisplatin, at 0.5 µM, stronger effect = higher value
# [22] = measured here: combination with cisplatin, at 5 µM, stronger effect = higher value
# [23] = measured here: with BGB IC20 combination, at 0.5 µM
# [24] = measured here: with cisplatin IC20 combination, at 0.5 µM
# [25] = measured here: 5 uM single agent, at 5 µM
# [26] = measured here: combination with cisplatin, at 0.5 µM
# [27] = measured here: combination with cisplatin, at 5 µM
# [28] = measured here: with BGB IC20, at 0.5 µM
# [29] = measured here: with BGB IC20, at 5 µM
# [30] = measured here: with cisplatin IC20, at 0.5 µM
# [31] = measured here: with cisplatin IC20, at 5 µM
# [32] = measured here: combination with BGB at IC20, at 0.5 µM
# [33] = measured here: combination with cisplatin at IC20, at 0.5 µM
# [34] = measured here: combo with BGB at IC20, at 0.5 µM
# [35] = measured here: combo with cisplatin at IC20, at 0.5 µM
# [36] = measured here: inhibition with BGB combination, at 0.05 µM
# [37] = measured here: inhibition with cisplatin combination, at 0.05 µM
# [38] = measured here: BGB combination, at 0.5 µM
# [39] = measured here: BGB combination, at 5 µM
# [40] = measured here: cisplatin combination, at 0.5 µM
# [41] = measured here: cisplatin combination, at 5 µM
# [42] = BGB combination, concentration series, at 5 µM
# [43] = cisplatin combination, concentration series, at 5 µM
# [44] = measured here: combo with BGB IC20, at 0.5 µM
# [45] = measured here: combo with cisplatin IC20, at 0.5 µM
# [46] = cisplatin combination, at 0.5 µM
# [47] = measured here: BGB IC40 combination 0.05 uM, at 0.05 µM
structure (smiles),measurement,setting,value
O=c1ccn(C2CC(O)C(CO)O2)c(=O)[nH]1 (centres undefined),inhibition,[1]; [17],-18.8% (inactive)
same,inhibition,[1]; [18],-7.41%
same,inhibition,[1]; [19],-27.4%
same,inhibition,[1]; [20],-29.5%
same,inhibition,[1]; [21],-37.9%
same,inhibition,[1]; [22],-35.5%
same,inhibition,"[2]; BGB combo, at 5 µM",-20.7%
same,inhibition,[2]; at 0.5 µM,-36.9% (inactive)
same,inhibition,"[2]; cisplatin combo, at 5 µM",-20.7%
same,inhibition,[2]; [23],-38.7%
same,inhibition,[2]; [24],-41.3%
same,inhibition,"[2]; single agent, at 5 µM",-10.1%
same,inhibition,"[3]; BGB IC20 combo, at 0.005 µM",4%
same,inhibition,"[3]; BGB IC40 combo, at 0.005 µM",-31.4%
same,inhibition,"[3]; BGB IC40 combo, at 0.05 µM",-22%
same,inhibition,[3]; at 0.5 µM,-20.1% (inactive)
same,inhibition,"[3]; cisplatin combo, at 0.05 µM",-25.4%
same,inhibition,"[3]; cisplatin combo, at 0.5 µM",-21.2%
same,inhibition,"[3]; cisplatin combo, at 5 µM",-29.4%
same,inhibition,[3]; [25],-22%
same,inhibition,[4]; at 0.5 µM,-29.6% (inactive)
same,inhibition,[4]; [20],-35%
same,inhibition,[4]; [26],-32.9%
same,inhibition,[4]; [27],-47.4%
same,inhibition,[5]; at 0.5 µM,-20.1% (inactive)
same,inhibition,[5]; [28],-39.5%
same,inhibition,[5]; [29],-39.3%
same,inhibition,[5]; [30],-5.42%
same,inhibition,[5]; [31],-49.8%
same,inhibition,"[5]; single agent, at 5 µM",-26.7%
same,inhibition,[6]; at 0.5 µM,-68.3% (inactive)
same,inhibition,[6]; [32],-48.5%
same,inhibition,[6]; [33],-72.4%
same,inhibition,[7]; at 0.5 µM,-3.73% (inactive)
same,inhibition,[7]; [34],-8.35%
same,inhibition,[7]; [35],-4.82%
same,inhibition,[8]; at 0.5 µM,0.16% (inactive)
same,inhibition,[8]; [36],-21%
same,inhibition,[8]; [37],-1.45%
same,inhibition,[9]; at 0.5 µM,-20.5% (inactive)
same,inhibition,[9]; [26],-18.3%
same,inhibition,[9]; [27],-78.5%
same,inhibition,[10]; at 0.5 µM,-14.8% (inactive)
same,inhibition,[10]; [38],-6.54%
same,inhibition,[10]; [39],-25.5%
same,inhibition,[10]; [40],-29.1%
same,inhibition,[10]; [41],-17%
same,inhibition,[11]; [42],-3.77%
same,inhibition,[11]; at 0.5 µM,0.57% (inactive)
same,inhibition,[11]; [43],10.4%
same,inhibition,[12]; at 0.5 µM,3.18% (inactive)
same,inhibition,[12]; [44],-6.85%
same,inhibition,[12]; [45],4.49%
same,inhibition,[13]; at 0.5 µM,-24.6% (inactive)
same,inhibition,[13]; [46],-0.373%
same,inhibition,"[13]; cisplatin combination, at 5 µM",1.74%
same,inhibition,[13]; [47],26.6%
same,inhibition,"[13]; single agent, at 5 µM",-10.6%
same,inhibition,[14]; at 0.5 µM,-15.4% (inactive)
same,inhibition,"[14]; cisplatin combo, at 5 µM",1.69%
same,inhibition,"[14]; measured here: BGB IC40 combination, at 0.05 µM",3.1%
same,inhibition,[14]; [26],9.29%
same,inhibition,"[14]; single agent, at 5 µM",-204%
same,inhibition,[15]; at 0.5 µM,-20.7% (inactive)
same,inhibition,[15]; [23],-5.72%
same,inhibition,[15]; [24],-31.1%
same,inhibition,"[15]; single agent, at 0.05 µM",-46.2%
same,inhibition,"[15]; single agent, at 5 µM",-14.8%
CC(=O)NCCC1CCN(C(=O)C(C)Oc2cc(C)c(Cl)c(C)c2)CC1 (centres undefined),z-score,[16],-0.5 (inactive)
Nc1ccccc1NC(=O)c1cnccn1,inhibition,[1]; [17],-12.4% (inactive)
same,inhibition,[1]; [18],-41.6%
same,inhibition,[1]; [19],85.5%
same,inhibition,[1]; [20],-7.35%
same,inhibition,[1]; [21],-18.9%
same,inhibition,[1]; [22],-28.5%
same,inhibition,"[2]; BGB combo, at 5 µM",-12.4%
same,inhibition,[2]; at 0.5 µM,-14.6% (inactive)
same,inhibition,"[2]; cisplatin combo, at 5 µM",6.5%
same,inhibition,[2]; [23],-34.1%
same,inhibition,[2]; [24],5.82%
same,inhibition,"[2]; single agent, at 5 µM",1.32%
same,inhibition,"[3]; BGB IC20 combo, at 0.005 µM",-16.9%
same,inhibition,"[3]; BGB IC40 combo, at 0.005 µM",-7.68%
same,inhibition,"[3]; BGB IC40 combo, at 0.05 µM",-8.97%
same,inhibition,[3]; at 0.5 µM,-30.1% (inactive)
same,inhibition,"[3]; cisplatin combo, at 0.05 µM",-14.5%
same,inhibition,"[3]; cisplatin combo, at 0.5 µM",-45.8%
same,inhibition,"[3]; cisplatin combo, at 5 µM",-16.9%
same,inhibition,[3]; [25],-10%
same,inhibition,[4]; at 0.5 µM,-27.6% (inactive)
same,inhibition,[4]; [20],-29.7%
same,inhibition,[4]; [26],-55.5%
same,inhibition,[4]; [27],-22%
same,inhibition,[5]; at 0.5 µM,-12.2% (inactive)
same,inhibition,[5]; [28],-6.35%
same,inhibition,[5]; [29],4.3%
same,inhibition,[5]; [30],-15.5%
same,inhibition,[5]; [31],27.4%
same,inhibition,"[5]; single agent, at 5 µM",-13.3%
same,inhibition,[6]; at 0.5 µM,-55.8% (inactive)
same,inhibition,[6]; [32],-72.3%
same,inhibition,[6]; [33],-47%
same,inhibition,[7]; at 0.5 µM,-6.67% (inactive)
same,inhibition,[7]; [34],-7.96%
same,inhibition,[7]; [35],-6.22%
same,inhibition,[8]; at 0.5 µM,12.9% (inactive)
same,inhibition,[8]; [36],-30.1%
same,inhibition,[8]; [37],-23.2%
same,inhibition,[9]; at 0.5 µM,-19.8% (inactive)
same,inhibition,[9]; [26],-6.3%
same,inhibition,[9]; [27],1.58%
same,inhibition,[10]; at 0.5 µM,-6.35% (inactive)
same,inhibition,[10]; [38],-5.5%
same,inhibition,[10]; [39],-1.92%
same,inhibition,[10]; [40],-13.4%
same,inhibition,[10]; [41],-2.01%
same,inhibition,[11]; [42],22.6%
same,inhibition,[11]; at 0.5 µM,-5.39% (inactive)
same,inhibition,[11]; [43],17%
same,inhibition,[12]; at 0.5 µM,3.77% (inactive)
same,inhibition,[12]; [44],3.42%
same,inhibition,[12]; [45],8.86%
same,inhibition,[13]; at 0.5 µM,-7.12% (inactive)
same,inhibition,[13]; [46],-9.24%
same,inhibition,"[13]; cisplatin combination, at 5 µM",-35.5%
same,inhibition,[13]; [47],-29.6%
same,inhibition,"[13]; single agent, at 5 µM",14.3%
same,inhibition,[14]; at 0.5 µM,-13.8% (inactive)
same,inhibition,"[14]; cisplatin combo, at 5 µM",35.4%
